Source: PubChem BioAssay (NCI)
About 83,000 compounds went through this panel and 20% of them were active in at least one assay; those are over-represented in the sample as a whole.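 For each line, cells grew in 96-well plates with the test compound present at a single concentration for 48 hours.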 Active and inactive are the calls of the source. The calls were made as follows: active = growth percent below 10; inactive = the rest.

Test system: RPMI-8226 leukemia
Experiment: NCI-60 one-dose screen, 48 h (100 = growth as untreated, 0 = no growth, -100 = all killed)
Settings: 10 µM unless noted

Structure (SMILES) | growth
Nc1c(C(=O)Nc2ccccc2)sc2nc3c(cc12)CCCCC3 | -29.6% (active)
CCNC(=O)CCCCC(=O)c1c(C)[nH]c(/C=C2\N=C(c3ccc[nH]3)C=C2OC)c1C | 51.6% (inactive)
Cc1cc(Nc2nc(C(=O)Nc3ccccc3)nc3ccccc23)n[nH]1 | 59.6% (inactive)
COc1ccc(/C=C2\C(=O)N(C(=O)c3csc(NC(C)=O)n3)N=C2C)cc1 | 98.4% (inactive)
COc1ccc(-c2nc3sccn3c2-c2ccnc(NCCCNS(=O)(=O)c3ccc4ccccc4c3)n2)cc1 | 54.9% (inactive)
CC[C@]1(O)C[C@@H]2CN(Cc3c([nH]c4ccccc34)[C@@](C(=O)OC)(c3cc4c(cc3OC)N(C)[C@H]3[C@@](O)(C(=O)OC)[C@H](OC(C)=O)[C@]5(CC)[C@@H]6C[C@@H]6CN6CC[C@]43[C@@H]65)C2)C1 | 48.8% (inactive)
CN=S(=O)(NC(=O)c1ccc(Cl)cc1Cl)c1ccc(Br)s1 (stereo unspecified) | 98% (inactive)
Cc1ccc(S(=O)(=O)NCCCNc2nccc(-c3c(-c4ccccc4)nc4sccn34)n2)cc1 | 25.6% (inactive)
COc1ccc(C2CC(c3cccs3)=NN2c2ccc(S(=O)(=O)NC(=O)Nc3ccc(C)cc3)cc2)cc1 (stereo unspecified) | 83.4% (inactive)
CNC(=O)Cc1nc(-c2cccc(NS(=O)(=O)c3c(F)cccc3F)c2F)c(-c2ccnc(Nc3ccccc3)n2)s1 | 101% (inactive)
O=c1[nH]c2ccccc2cc1-c1nnc(Cc2ccccc2)o1 | 15.3% (inactive)
Oc1ccc(Cl)cc1-c1cc(-c2ccc(Cl)cc2)n[nH]1 | 40.4% (inactive)
CN1C(=O)[C@H]2c3c1cccc3[C@@]13NC(=O)O[C@H]1[C@H](CCC3(C)C)C2(C)C | 97% (inactive)
Cc1cccc(-n2c(C)nc3ccc(NC(=O)NCCCl)cc3c2=O)c1 | 97.6% (inactive)
COc1c(NC[C@H]2OC(O)[C@H](O)[C@@H](O)[C@@H]2O)c(=O)c1=O (stereo partly specified) | 101% (inactive)
COc1ccc(-c2nnc(COc3ccc(NS(=O)(=O)c4ccc(OC)cc4)cc3F)o2)cc1 | 43.4% (inactive)
CCCOC(=O)C1(O)CCCC1 | 96.5% (inactive)
Nc1c(C(=O)Nc2ccccc2)sc2nc3c(cc12)CN(Cc1ccccc1)CC3 | 79.6% (inactive)
COc1cc(OC)cc(-c2n[nH]nc2-c2ccc3c(c2)OCO3)c1 | 26.2% (inactive)
Cc1ccc(Oc2nc3ccccc3cc2-c2nnc(Cn3c(COc4ccccc4)nc4ccccc43)o2)cc1 | -4.32% (active)
COc1cc(C(=O)/C=C/c2cc(C(=O)c3cc(OC)c(OC)c(OC)c3)ccc2OC)ccc1N | -9.87% (active)
